Screening results (PubChem BioAssay)
The list is not random: actives were taken first. Their share in the collection is about 11%.
HEK cytotox: kills HEK 293 cells. HEK 293 viability, ATP luminescence (CellTiter-Glo), 48-72 h. Potency, µM (titrated, usually from 115 µM), for inactives: at the top dose activity change, negative = cytotoxicity, hits mostly inhibitors. actives 6.6% (n = 94,000); further: nearly all actives have a fitted effect of over 60% in size
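Read-out: CellTiter-Glo ATP luminescence. Cells: HEK 293, 250 cells/well. Exposure: 48 or 72 hr, 37 degree Celsius.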
FLuc inh: blocks purified firefly luciferase enzyme activity | P08659 | purified P. pyralis luciferase, luminescence, biochemical | Potency, µM (titrated, usually from 115 µM), most hits filed as inhibitors | actives 2.5% (n = 76,000) | AID 1347043; further: nearly all actives have a fitted effect of over 65% in size
Target sequence (P08659 whole entry, looked up): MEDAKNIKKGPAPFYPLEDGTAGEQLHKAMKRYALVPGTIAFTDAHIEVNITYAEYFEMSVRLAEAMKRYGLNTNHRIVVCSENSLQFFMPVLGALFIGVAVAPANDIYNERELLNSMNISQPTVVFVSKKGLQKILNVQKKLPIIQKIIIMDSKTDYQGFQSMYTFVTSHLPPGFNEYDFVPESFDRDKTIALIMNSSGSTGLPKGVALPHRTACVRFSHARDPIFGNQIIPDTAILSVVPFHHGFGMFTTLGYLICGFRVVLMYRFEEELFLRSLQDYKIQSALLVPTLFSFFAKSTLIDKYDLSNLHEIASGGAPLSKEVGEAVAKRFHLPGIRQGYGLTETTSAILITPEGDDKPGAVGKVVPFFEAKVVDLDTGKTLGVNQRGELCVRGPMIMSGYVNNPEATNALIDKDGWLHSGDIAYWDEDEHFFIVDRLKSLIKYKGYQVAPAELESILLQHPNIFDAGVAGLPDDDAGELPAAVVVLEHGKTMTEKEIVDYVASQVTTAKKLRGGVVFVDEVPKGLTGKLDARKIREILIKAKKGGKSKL
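Luminescence read by CCD imaging after purified firefly luciferase (10nM final) was added to substrate buffer holding 10uM D-luciferin and 10uM ATP, pH 7.5, pre-dosed with compound.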
3T3 cytotox: NIH 3T3 cell cytotoxicity; NIH 3T3 viability, CellTiter-Glo ATP luminescence, 48-72 h; Potency, µM (series often up to 96.7 µM), for inactives: top-dose activity change, negative = cytotoxicity, usual class: inhibitors; actives 4.3% (n = 94,000); further: nearly all actives have a fitted effect of over 55% in size
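ATP-dependent luminescence (CellTiter-Glo) served as the viability signal for NIH 3T3 cells treated with compound for 48 or 72 hr at 37 °C.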
NPR1 antag: blocks ANP-stimulated signaling of human Npr1 receptor. AID 1347048. HEK293 hNpr1 GloSensor cGMP, ANP-stimulated luminescence. P16066. Potency, µM (doses to about 46.3 µM), for the others: at the top dose activity change, negative = inhibition, actives largely listed as inhibitors. actives 1.6% (n = 76,000); calls by dose curve; further: nearly all actives have a fitted effect of over 60% in size
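HEK293 cells stably expressing human Npr1 and cGMP GloSensor pGS-40F, loaded 2 h with 2% GloSensor reagent, given compound 30 min at room temperature. Luminescence read before and 20 min after 0.1 nM hNppA.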
An asterisk follows results filed as active; i = inactive; ? = inconclusive; . = no result shown; ! = not confirmed by another sample; [ ] = remark or other dose. Unless noted, the call rests on the fitted dose curve; in most records, active means well fitted curve in the direction sought with a large enough effect; inconclusive means small, poorly fitted or top-dose-only effect, or another doubt; inactive means no such curve, though single readings can be large; an effect the other way counts as inactive or inconclusive. On the % scale 0 is the no-effect control and ±100 the full control effect; potency means the concentration at half of the fitted maximal effect.

SMILES	HEK cytotox	FLuc inh	3T3 cytotox	NPR1 antag
CO[C@H]1C(=O)N(C(C)C)[C@H]1C1CCN(C(=O)Cc2cccc(F)c2)CC1	-19.6%	.	?	.
CCc1cccc(NC(=O)c2ccc3c(c2)N(CC)C2CCCCN2C3=O)c1 (stereo not drawn)	?	i	?	0.0%
Cc1ccc(Nc2ccnc(N3CCC(C(=O)NCC4CCCCCC4)CC3)n2)cc1	?	.	17.8µM*	.
CN(C)c1ncc2c(n1)C(C)(C(=O)Nc1ccccc1)CCC2 (stereo not drawn)	?	i	?	-1.1%[70.6 µM]
CC(=O)NC1CCN(c2ccc3nnc(C)n3n2)CC1	-6.7%[172 µM]	.	?	.
O=C1NC2(CCN(Cc3ccccc3C(F)(F)F)CC2)Oc2ccccc21	39.8µM*	i	?	2.8%
OCc1ccc(-c2cc3c(ccn3Cc3cccnc3)c(C3=CCOCC3)n2)cc1	?	i	?	3.4%[70.6 µM]
Cc1cc(Cl)ccc1OCCN1CCN(CC2(O)CCCNC2)CC1 (stereo not drawn)	12.6µM*	i	22.4µM*	6.2%
c1ccc2c(Cc3nnc([C@H]4CCN(C5CCCCC5)C4)o3)c[nH]c2c1	?	i	-27.4%[138 µM]	-2.7%[70.6 µM]
CNC(=O)c1cc(-c2cccc(NC(C)=O)c2)cc2c1OCCN2Cc1cccnc1	-10.4%[172 µM]	i	44.7µM*	-3.4%[70.6 µM]
COc1cccc(NC(=O)Cn2c(N3CCc4ccccc4C3)nc(C)cc2=O)c1	20µM*	i	22.4µM*	?
COCCNC(=O)C1CCCN(Cc2cccc(-c3ccsc3)c2)C1 (stereo not drawn)	-26.6%	.	?	.
O=C(Cc1ccc(Cl)cc1)Nc1cccc(-c2nnc3n2CCCC3)c1	50.1µM*	i	?	-21.5%
CC1=C[C@@H](CNC(=O)CCC(=O)O)[C@H](C(C)C)C[C@H]1Cc1nc2ccc(C)cc2[nH]1	0.2%[172 µM]	i	-2.2%[174 µM]	7.4%[70.6 µM]
O=C(c1ccsc1)N1CCC2(CC1)NC(=O)N(Cc1cccc(Cl)c1)C2=O	?	i	28.2µM*	?
CC1Oc2ccc(NC(=O)Cc3ccc(F)cc3)cc2CN(CCc2ccc(F)cc2)C1=O (stereo not drawn)	?	i	?	-8.8%
COCCNc1cc(-c2cc(C(F)(F)F)ccn2)c2cc[nH]c2n1	?	i	?	3.3%
Cn1ncc2c(C(=O)Nc3cccc(Cl)c3)cc(-c3ccccc3F)nc21	?	.	-29.4%	.
Cc1noc(C)c1-c1cc2cc(C(C)C)oc2c(NCCN2CCOCC2)n1	?	i	?	3.1%[70.6 µM]
COc1cccc(-c2ccc(C(=O)NCCNC(=O)Nc3ccc(Cl)cc3)cc2)c1	?	.	-15.7%	.
CN(C)CCNC(=O)c1ccnc(-c2nnc3ccc(Nc4ccccc4)nn23)c1	?	i	i	-0.4%[70.6 µM]
OC(c1nc(Nc2ccc(Cl)c(C(F)(F)F)c2)n[nH]1)C1CC1 (stereo not drawn)	56.2µM*	?	50.1µM*	?
O=C1c2c(nc(COc3ccc(F)cc3)n2Cc2ccccc2)NCCN1CCOc1ccccc1	?	i	?	?
COCCCn1c(=O)c(C(=O)N2CCN(C(=O)Cc3cccc(Cl)c3)CC2)nc2cccnc21	2.7%	.	-18.2%	.
COC(=O)C1=C(C)N=C2SC=C(CC(=O)N3CCCCC3C)N2C1c1ccc(OC)cc1 (stereo not drawn)	?	i	?	-24.5%
SMILES	HEK cytotox	FLuc inh	3T3 cytotox	NPR1 antag
CC(C)CCN1CCC2(COc3ccccc3C(=O)N2)C1 (stereo not drawn)	?	i	100µM*	-3.1%[70.6 µM]
CC(C)N1C[C@@H]2C[C@H]1C(=O)N(Cc1cccnc1)c1ccccc1O2	-12.2%[172 µM]	i	?	0.3%[70.6 µM]
CCOc1cc(C(=O)N2CCC(Cc3nc(-c4ccc(F)cc4)no3)CC2)cc(OCC)c1OCC	35.5µM*	i	31.6µM*	?
O=C(NC(c1ccccc1)c1ccccc1)c1cnc2c(c1)N(Cc1ccccc1)CCC2	?	i	?	2.9%[70.6 µM]
Cc1cc(NC(=O)Cn2c(-c3cccc(Cl)c3)nc(C)c(CCO)c2=O)no1	?	i	?	-0.7%
O=C1CC(c2ccccc2)N(Cc2ccncc2)CCCN(C(=O)Nc2ccccc2F)CCN1 (stereo not drawn)	-13.9%	i	-23.6%	3.9%
Cc1ccc2nc(C3CCN(Cc4ccc(-c5cccs5)cc4)CC3)[nH]c(=O)c2c1	35.5µM*!	i	?	-22.2%
COC1CCN(C(=O)Cc2c[nH]c3ncc(-c4cccnc4)cc23)CC1	3.6%[172 µM]	i	79.4µM*	1.4%[70.6 µM]
CC(=O)Nc1cccc(-c2nc(-c3c(C)noc3C)cc3c2cc(C)n3CCN(C)C)c1	79.4µM*	i	?	6.9%[70.6 µM]
COc1ccc(CCNC(=O)c2nc3sccn3c2-c2ccc(C)cc2)cc1	?	.	22.4µM*	.
O=C(C1CCCN1C(=O)c1ccccc1)N1CCC(c2nc3ncccc3[nH]2)CC1 (stereo not drawn)	-11.2%	.	-20.6%	.
O=C(NCc1cccc(F)c1)c1cc2c(s1)CCN(C(=O)c1ccccc1)C2	?	i	?	-30.4%
CC(C)Cn1c(CNC(=O)OC(C)(C)C)nc2cccnc21	?	i	44.7µM*!	4.8%[70.6 µM]
O=C(Cc1c[nH]c2ncc(-c3ccc(F)cc3)cc12)N1CCOCC1	?	56.2µM*	?	?
Cc1noc(C)c1-c1cc2c(cc(C)n2CCN(C)C)c(-c2ccsc2)n1	-4.8%[172 µM]	i	?	3.6%[70.6 µM]
CC1CCc2nn3ccn(CC(=O)NCc4ccccc4)c(=O)c3c2C1 (stereo not drawn)	?	i	-25.5%	3.6%
Cc1cc(C)cc(-c2ccc(CN3CCCC3C(=O)N3CCCC(C)C3)cc2)c1 (stereo not drawn)	35.5µM*	.	?	.
Clc1ccc(-c2noc([C@@H]3Cc4nc[nH]c4CN3CC3CCCCC3)n2)cc1	50.1µM*	i	28.2µM*	-15.4%[70.6 µM]
COc1ccccc1CNC(=O)C[C@@H]1CCNC[C@@H]1Cc1cc(-c2ccccc2)on1	63.1µM*	i	79.4µM*	-21.8%[70.6 µM]
COc1cccc(-c2cc(-c3ccccc3)nc3c(C)noc23)c1	?	i	?	0.7%[70.6 µM]
COC(=O)c1ccc(COC[C@@H]2CN(C(C)C)S(=O)(=O)[C@H]2c2ccccc2)cc1	39.8µM*	.	?	.
Cc1ccsc1-c1[nH]nc2ncc(-c3ccc(F)cc3)nc12	70.8µM*	i	?	-9.9%[70.6 µM]
O=C(NC1CCCN(c2cc(-c3ccccc3)[nH]n2)C1)c1ccccc1 (stereo not drawn)	?	?	?	-20.7%
CC(C)Oc1ccccc1CN1C[C@@H](CO)[C@H](c2ccncc2)C1	39.8µM*	i	?	-17.2%
COc1ccc(-c2cc(C[C@@H]3CC[C@@H]4OC(=O)NC[C@H]4O3)no2)cc1	100µM*	?	?	3.5%[70.6 µM]
O=C(N[C@H]1CO[C@H]2[C@@H]1OC[C@@H]2Nc1nccc(-c2ccc(-c3ccccc3)cc2)n1)c1ccc2c(c1)OCO2	0.3%	i	-6.3%	-1.5%
